Screens (PubChem)
KCNQ2 pot = KCNQ2 (rat) channel potentiation | O88943 | CHO-K1 KCNQ2, FluxOR thallium flux fluorescence; hits give high values | B-score at 10 µM | hit rate 0.54% among 310,000;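 active means fluorescence ratio B-score at least 3 SD of library B-scores, with initial fluorescence B-score within 3 of them, cut at about 5.3 in these data; same plate scores as AID 2156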;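 further: B-score of peak minus minimum over baseline fluorescence ratio after K+ and Tl+ stimulus; positive B-score means potentiation of KCNQ2 with more thallium influx and brighter signal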
KCNQ2 block = KCNQ2 (rat) channel inhibition. hit rate 1.1% among 310,000. B-score at 10 µM. AID 2156. CHO-K1 KCNQ2, FluxOR thallium flux, 20 min; hits give low values;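 active means fluorescence ratio B-score at most minus 3 library SDs, with starting brightness B-score within 2 library SDs, cut at about -5.5 in these data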
KCNQ2 inh conf = confirmation of rat KCNQ2 potassium channel inhibitors | KCNQ2-expressing cells, thallium flux, inhibition; hits give low values | hit rate 57% among 1,000 | activity change, negative = inhibition, % at 10 µM | AID 493025 | shares compounds with KCNQ2 block;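 further: 0% = vehicle wells and values are ratio percent relative to vehicle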
KCNQ1 spec = selectivity of KCNQ2 inhibitors against human KCNQ1 | shares compounds with KCNQ2 block | KCNQ1-expressing cells, FluxOR thallium flux fluorescence; hits give low values | activity change, negative = inhibition, % at 10 µM | hit rate 15% among 1,000 | AID 493026;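 active means activity change at least 3 SD of negative controls below their mean in both duplicate wells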;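 further: CHO cells stably transfected with KCNQ1 and depolarized by potassium stimulus; peak minus minimum fluorescence over baseline after thallium addition; 0% = vehicle negative control and -100% = blank without thallium stimulus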
Target sequence (P51787 whole entry, looked up): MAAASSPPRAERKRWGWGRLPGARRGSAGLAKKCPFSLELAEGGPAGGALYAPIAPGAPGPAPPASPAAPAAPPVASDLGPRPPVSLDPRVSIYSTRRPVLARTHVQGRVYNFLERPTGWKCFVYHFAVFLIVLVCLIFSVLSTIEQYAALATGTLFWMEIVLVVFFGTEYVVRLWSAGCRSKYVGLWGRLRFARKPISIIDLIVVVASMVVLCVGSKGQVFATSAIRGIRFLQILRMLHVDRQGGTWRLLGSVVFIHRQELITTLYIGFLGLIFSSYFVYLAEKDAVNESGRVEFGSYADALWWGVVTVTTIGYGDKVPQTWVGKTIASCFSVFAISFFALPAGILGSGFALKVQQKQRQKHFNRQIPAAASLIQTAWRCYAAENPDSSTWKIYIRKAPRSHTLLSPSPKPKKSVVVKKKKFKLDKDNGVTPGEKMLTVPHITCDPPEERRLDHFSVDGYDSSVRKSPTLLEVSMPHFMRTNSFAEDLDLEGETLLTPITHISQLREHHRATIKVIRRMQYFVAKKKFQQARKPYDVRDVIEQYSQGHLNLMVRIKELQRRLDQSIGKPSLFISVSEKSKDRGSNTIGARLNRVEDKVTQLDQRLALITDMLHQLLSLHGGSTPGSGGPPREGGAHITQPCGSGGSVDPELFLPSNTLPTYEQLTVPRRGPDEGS
CHO parental ctr = KCNQ2 inhibitor counter-screen hit in parental CHO cells. shares compounds with KCNQ2 block. thallium flux counter-screen; hits give low values. activity change, % at 10 µM. hit rate 14% among 1,000. AID 493029;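 further: 0% = vehicle negative controls with stimulus buffer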
KCNQ2 patch conf = rat KCNQ2 inhibition confirmed by electrophysiology; KCNQ2-expressing cells, automated patch clamp current; hit rate 49% among 550; AID 588531; calls only at 10 µM; shares compounds with KCNQ2 block
* marks the source's active call; other numbers are inactive results; i = inactive; nt = no result given; + = active, no number. Most compounds without a hit are left out; they make up all but 1.6% or so of the library. Unless noted, how the calls were made is not given here.

SMILES | KCNQ2 pot | KCNQ2 block | KCNQ2 inh conf | KCNQ1 spec | CHO parental ctr | others
Cn1cc(C(=O)c2ccccc2)cc1-c1nc2ccccc2n1C | nt | i | nt | nt | nt
CCOC(=O)c1c(-c2cccs2)csc1NC(=O)C(C)(C)C | -7 | -7* | -35%* | -37%* | -34%* | KCNQ2 patch conf=i
C=CCn1c(SCC(=O)NC(C)(C)C)nnc1-c1ccccc1O | nt | i | nt | nt | nt
Cc1nnc(SCC(=O)Nc2nccs2)n1N | nt | i | nt | nt | nt
Cc1cccc(-c2nc(CN3CCCC(C(=O)NC4CCC(C)CC4)C3)c(C)o2)c1 (stereo not drawn) | -9.6 | -9.6* | -26%* | i | i | KCNQ2 patch conf=+
CCn1c(=S)sc2c(=O)n(CC(=O)NCCCc3ccccc3)c(C)nc21 | 0.65 | i | nt | nt | nt
O=C(O)c1ccccc1-c1csc(-c2ccccc2)n1 | 0.44 | i | nt | nt | nt
COc1ccc(Oc2ccc(C(F)(F)F)cc2NC(=O)c2ccc(F)cc2)cc1 | nt | i | nt | nt | nt
Fc1ccc(-c2nc3ccccc3[nH]2)cc1 | 0.68 | i | nt | nt | nt
Cc1ccccc1OCc1nc2ccccc2c(=O)n1/N=C/c1ccco1 | -8.9 | -8.9* | -33%* | i | i | KCNQ2 patch conf=+
CN(C)S(=O)(=O)c1ccc(N2CCCC2)c(C(=O)NNC(=O)COc2ccc(Cl)cc2)c1 | -7 | -7* | i | i | i
CC(OC(=O)Cn1cnc2c1c(=O)n(C)c(=O)n2C)C(=O)Nc1ccc(Cl)cc1 (stereo not drawn) | 0.29 | i | nt | nt | nt
CCOc1ccc(NC(=O)CN2C(=O)COc3ccccc32)cc1 | 0.05 | i | nt | nt | nt
O=c1c(Cc2c(F)cccc2Cl)c(O)ccn1CCc1c[nH]c2ccccc12 | nt | i | nt | nt | nt
CCOC(=O)C1=C(COC(=O)/C=C/c2cccc([N+](=O)[O-])c2)NC(=O)NC1C (stereo not drawn) | 2.5 | i | nt | nt | nt
CCC(C)Sc1cccc(-c2nc3ccc(Cl)cn3c2NCc2ccccc2)c1 (stereo not drawn) | -7.3 | -7.3* | -33%* | -38%* | -25%* | KCNQ2 patch conf=+
Cc1nn(CCCC(=O)NCCc2ccccc2)c(=O)c2nccn12 | nt | i | nt | nt | nt
O=C(Nc1ccccc1)C1CC2CCC1C2 (stereo not drawn) | 3.5 | i | nt | nt | nt
Cc1ccc(C)c(N2CCN(S(=O)(=O)c3c(C(=O)N4CCCCC4)c(C)n(C)c3C)CC2)c1 | nt | i | nt | nt | nt
CC(OC(=O)c1nc(-c2ccccc2)n(-c2ccccc2)n1)C(=O)Nc1cc(Cl)cc(Cl)c1 (stereo not drawn) | -6.9 | -6.9* | i | i | i
COc1cc(NC(=O)c2cc3nc(-c4ccccc4)cc(-c4ccccc4)n3n2)cc(OC)c1OC | -7.1 | -7.1* | i | i | i
COc1ccc(S(=O)(=O)NCCSCc2ccco2)cc1C | nt | i | nt | nt | nt
CCN1/C(=C/C=C/C=C/C=C/c2sc3ccccc3[n+]2CC)Sc2ccccc21 | nt | i | nt | nt | nt
Cc1cc(C)cc(NC(=O)c2ccc(Cn3nc(C)c(Cl)c3C)o2)c1 | nt | i | nt | nt | nt
CCOc1cc(CNc2ccc(Br)cc2)cc(Br)c1OCC(=O)NC(C)(C)C | -6.8 | -6.8* | -24%* | i | i | KCNQ2 patch conf=i
SMILES | KCNQ2 pot | KCNQ2 block | KCNQ2 inh conf | KCNQ1 spec | CHO parental ctr | others
COCCN(C(=O)Cc1cccs1)C(C(=O)NCc1ccc(OC)cc1)c1ccc(C(C)C)cc1 (stereo not drawn) | -8.6 | -8.6* | -35%* | i | i | KCNQ2 patch conf=+
CC(C)Cn1c(O)c(N=NC(=O)c2cccc(S(=O)(=O)N3CCCCC3)c2)c2ccccc21 | -9.3 | -9.3* | i | i | i
O=C(NNc1cc(N2CCOCC2)nc(N2CCOCC2)n1)C12CC3CC(CC(C3)C1)C2 | 0.04 | i | nt | nt | nt
COc1cccc(OCc2cc(C(=O)N(C)Cc3nccn3C)no2)c1 | 1 | i | nt | nt | nt
CCOC(=O)c1sc(NC(=O)c2cc(-c3ccccc3C)nc3ccccc23)c(C#N)c1C | -9 | -9* | -40%* | -36%* | -26%* | KCNQ2 patch conf=i
Cc1ccc(F)c(NC(=O)c2c(-c3ccccc3)noc2C)c1 | nt | i | nt | nt | nt
CC(C)C(NC(=O)c1ccccc1F)C(=O)NCc1ccc(F)cc1 (stereo not drawn) | nt | i | nt | nt | nt
CCC(CC)COC(=O)C(C#N)c1nc2ccccc2nc1N1CCN(CC)CC1 (stereo not drawn) | nt | i | nt | nt | nt
Cc1cccc(N2C(=O)/C(=C\c3ccc(C(=O)O)cc3)c3ccccc3C2=O)c1 | -9.1 | -9.1* | -20%* | i | i | KCNQ2 patch conf=i
CC1=NN(C(=O)COc2ccccc2C)C(O)(c2ccc(Cl)cc2)C1 (stereo not drawn) | -8.1 | -8.1* | -24%* | i | i | KCNQ2 patch conf=+
COc1ccc(CCNC(=O)Cc2ccc([N+](=O)[O-])cc2)cc1OC | nt | i | nt | nt | nt
